Most compounds without a hit are left out; they make up all but 4.1% or so of the library.
hgDAF12 agonist: activates the H. glycines DAF-12 receptor ligand-binding domain. 370,000 compounds, 1.8% hits. AID 687014. HEK293 GAL4-hgDAF12 UAS-luciferase reporter, agonist luminescence; normalized to butyrate control. activation, % at 6.8 µM;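 active = activation above a cutoff set at the mean of all screened compounds plus 3 SD, cut at about 10% in these data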
hcDAF-12 act: activators of H. contortus DAF-12 nuclear receptor | HEK293 hcDAF-12 lit1-tk-luc reporter, luminescence; 0% DMSO, 100% Δ7-dafachronic acid | activation, % at 6.8 µM | 370,000 compounds, 1.4% hits | AID 652067;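 active = activation above the mean of all tested compounds plus 3 SD, cut at about 5.5% in these data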
DAX1 inh-1: blocks DAX1 repression of SF-1 activated StAR promoter | HEK293T StAR-luciferase reporter, SF-1/DAX-1 repression relief | inhibition, % at 6.8 µM | 370,000 compounds, 1.1% hits | AID 652010;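 active = inhibition above the mean over all tested compounds plus 3 SD, cut at about 3.6% in these data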;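 also: higher inhibition means more luminescence from relief of DAX-1 repression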
DAX1 inh-2: inhibitors of human orphan nuclear receptor DAX1 (NR0B1); 340,000 compounds, 0.99% hits; AID 504766; P51843; inhibition, % at 6.75 µM; HEK293 Gal4-DAX1 luciferase reporter, luminescence;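 active = inhibition above the mean over all tested compounds plus 3 SD, cut at about 4.2% in these data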;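 also: inhibition shows as a rise in luminescence from relieved DAX1 repression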
Target sequence (P51843 207-470 limits assumed): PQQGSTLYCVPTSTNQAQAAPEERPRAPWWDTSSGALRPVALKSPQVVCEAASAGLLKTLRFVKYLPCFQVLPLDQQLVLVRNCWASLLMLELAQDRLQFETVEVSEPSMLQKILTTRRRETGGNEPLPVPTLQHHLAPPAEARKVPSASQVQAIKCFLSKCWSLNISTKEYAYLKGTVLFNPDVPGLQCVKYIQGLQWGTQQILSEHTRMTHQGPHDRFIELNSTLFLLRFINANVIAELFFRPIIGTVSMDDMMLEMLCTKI
ssDAF-12 act: activates DAF-12 receptor from parasite S. stercoralis; 370,000 compounds, 1% hits; HEK293 ssDAF-12/GRIP1 lit1-tk-luc reporter, luminescence; % of 3 µM dafachronic acid response; activation, % at 6.8 µM; AID 652126;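 active = activation above the mean over all tested compounds plus 3 SD, cut at about 0.9% in these data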
Numbers stand for hits; n = inactive; x = no result given.

SMILES | hgDAF12 agonist | hcDAF-12 act | DAX1 inh-1 | DAX1 inh-2 | ssDAF-12 act
C/C=C/C(=O)N1CCC(C(=O)NC2CCCc3ccccc32)CC1 (stereo not given) | n | n | n | x | n
COc1ccc(S(=O)(=O)NCc2cccnc2)cc1NC(=O)c1ccccc1 | n | n | n | 5.3 | n
COC(=O)[C@]12C[C@H](CC(=O)NCC3CCCCC3)C(=O)N(Cc3ccccc3)C1=C[C@H](C(C)C)O[C@@H]2C1CC1 | n | n | n | x | n
Cc1c(NC(=O)COC(=O)c2ccc[nH]c2=O)c(=O)n(-c2ccccc2)n1C | n | n | n | 5.3 | n
Cc1cc(C(=O)OCC(=O)NCc2ccccc2)c(C)o1 | n | n | n | n | n
S=C(Nc1ccc(Br)cc1)OC1CCC12CCC(c1ccccc1)CC2 (stereo not given) | n | n | n | x | n
C[C@@H]1[C@@H](O)C[C@@]2(C[C@H](O)c3ccccc3O2)O[C@H]1c1ccccc1 | n | n | n | x | n
CC(C)c1nnc(NC(=O)c2cccc(-n3cnnn3)c2)s1 | n | n | n | n | n
CN1CCN(C(=S)Nc2cc([N+](=O)[O-])ccc2Cl)CC1 | n | n | n | 5.3 | n
CCOc1cc(-c2nnc(-c3ccco3)o2)cc(OCC)c1OCC | n | n | n | n | n
Cc1cccc(C)c1NC(=O)C1(C)CSCC(=O)N1CCCn1ccnc1 (stereo not given) | n | n | n | x | 2.1
Cc1ccc(-c2nnc(NC(=O)COc3ccc(F)cc3Cl)o2)cc1C | n | n | x | x | n
COc1cccc(-c2cc(C(=O)N3C(C)CCCC3C)no2)c1 (stereo not given) | n | 5.9 | n | n | n
O=C(CSc1cccc2cccnc12)OCC(=O)c1ccccc1 | n | n | n | 4.5 | n
CSc1ccccc1C(=O)Nc1nc2ccccc2c(=O)[nH]1 | n | n | n | n | n
Cc1cccc(C)c1NC(=O)C(c1cccc([N+](=O)[O-])c1)N(C)C(=O)c1ccccn1 (stereo not given) | n | n | n | n | 1.0
O=c1c2ccccc2nnn1CSc1nnnn1-c1ccc(O)cc1 | n | n | n | n | n
Cc1cc(N2CCN(C(=O)OC(C)(C)C)C[C@@H]2C)ccc1N1CCN(Cc2ccccc2)[C@H](C)C1 | n | n | n | x | n
CC(=O)N1CCN(C2=Nc3ccccc3Sc3ccccc32)CC1 | n | n | n | x | n
COc1ccc(-n2c(SCC(=O)Nc3ccc(S(=O)(=O)Nc4nccs4)cc3)nnc2-c2cccs2)cc1 | n | n | n | x | n
Cc1c(NC(=O)C2CCCN(S(=O)(=O)c3ccc(F)cc3)C2)c(=O)n(-c2ccccc2)n1C (stereo not given) | n | n | n | x | n
Cc1ccc(C(C)C)c(OCC(=O)NNC(=O)CC2OC(=O)c3ccccc32)c1 (stereo not given) | n | n | n | 4.2 | n
CCOC(=O)[C@]12CCCC=C1N(CCCOC)C(=O)[C@@H]2CC(=O)NCc1ccc(C)o1 | n | n | n | x | n
O=C(Nc1cccc2ccccc12)C(=O)C1C(=O)Nc2ccccc21 (stereo not given) | n | 6.1 | n | n | n
O=C(O)Cc1sc(Nc2ccccc2)nc1-c1ccc(Cl)cc1 | 11 | n | n | n | n
SMILES | hgDAF12 agonist | hcDAF-12 act | DAX1 inh-1 | DAX1 inh-2 | ssDAF-12 act
CC(C)NC(=O)Cn1c(-c2cncs2)nc2ccccc21 | n | n | n | x | n
COc1ccccc1NS(=O)(=O)c1cccc(C(=O)NCC(c2ccccc2OC)N2CCCC2)c1 (stereo not given) | n | n | 4.3 | n | n
Clc1ccc2oc(-c3ccccc3)cc(=NCCCN3CCOCC3)c2c1 | 15.8 | n | n | n | n
Nc1[nH]c(C(=O)c2ccccc2)c(-c2ccc(Br)cc2)c1C(=O)NCCCN1CCOCC1 | n | n | x | x | n
Cc1c(Cc2c(C)n(C)n(-c3ccccc3)c2=O)c(=O)n(-c2ccccc2)n1C | n | n | n | n | n
CSc1nc2c(C)c(C)c(C)c(C)c2[nH]1 | n | n | n | 5.1 | n
COc1ccc(S[C@]2(C(=O)N3CCN(c4ncccn4)CC3)CC(=O)N(S(=O)(=O)c3ccc(F)cc3)[C@@H]2c2ccc(OC)cc2)cc1 | n | n | n | x | n
C=CCN1C(=O)[C@@H](CC(=O)NCCCC)[C@]2(C(=O)OCC)CCCCC/C=C/12 | n | n | n | x | n
CCOC(=O)C1CCN(C(=O)C(C)Sc2ccc(Cl)cc2)CC1 (stereo not given) | n | n | n | 4.7 | n
CCCC(=O)NC(=S)c1c(C)n(C)n(-c2ccccc2)c1=O | n | 5.8 | n | n | n
Cc1nn(-c2ccccc2)c2c1C(c1ccc(O)c(O)c1)N1C(=N2)C(Nc2ccccc2)=Nc2ccccc21 (stereo not given) | n | n | n | 4.3 | n
c1ccc(-c2nnc(-c3ccco3)o2)cc1 | 10.6 | 5.8 | n | n | n
CCCC1CCC2(CC1)CCC2OC(=S)Nc1ccccc1Cl (stereo not given) | n | n | x | x | n
CC1(C)CC2CC(C)(CN2C(=O)c2ccc([N+](=O)[O-])cc2)C1 (stereo not given) | n | n | n | n | n

Source: PubChem BioAssay (The Scripps Research Institute Molecular Screening Center)
